Among the data in PubChem BioAssay are insulin secretion stimulation and viability decrease values, retold here.

Unmarked numbers belong to inactive results. Calls of active or inactive are those of the source.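 How the source made its calls, unless noted: active means compounds lowering colon cancer cell viability after pretreatment blocking the GSK3B kinase; inactive means the rest.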

One experiment in a line: stimulators of insulin release from INS-1E, primary screen, cell-based, 5 mM glucose, NPC library (AID 1117329;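 active means compound raises insulin release from rat beta cells at 5 mM glucose, no numeric limit stated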; further: reference of the scale not given here). To be noted: rat INS-1E insulin secretion, at 10 µM, active compounds read high.
Regarding `C[C@H](N)[C@H](O)c1cccc(O)c1`, the insulin secretion stimulation is -3.4%.
The same measure, in the same setting: the figure for `CN(Cc1cc(Br)cc(Br)c1N)C1CCCCC1` is 6.9%.
Same read-out and setting: the figure for `CC(=O)Nc1ccccc1` is 1%; for `CC(=O)Nc1ccc(S(=O)(=O)Nc2ccc([N+](=O)[O-])cc2)cc1` it is -0.2%; for `CCCOc1ccc2nc(NC(=O)OC)[nH]c2c1` it is 1.2%.
Same read-out and setting: for `CN(C)CCOC(=O)C(c1ccccc1)C1(O)CCCC1` (stereo unspecified) the value was 0.2%; for `Cc1cc(O)cc(C)c1Cl`, 2%.
Take `CCCCCCc1ccc(O)cc1O`: the insulin secretion stimulation was 9.8%.
On the same count and under the same terms, the figure for `Nc1ncnc2nc[nH]c12` is -0.3%; for `CC(N)C(=O)OC(C)(C)Cc1ccc(Cl)cc1` (stereo unspecified) it is 4.8%; for `COc1c2occc2c(OC)c2c(=O)cc(C)oc12` it is 0.7%.
For the compound `CC1=C(C(=O)O)N2C(=O)[C@@H](NC(=O)[C@H](N)c3ccc(O)cc3)[C@H]2SC1`, the insulin secretion stimulation is -0.5%.
The same measure, in the same setting: the figure for `COc1ccc(NS(=O)(=O)c2ccc(N)cc2)nn1` is 0.2%; for `NC[C@H]1O[C@H](O[C@H]2[C@H](O)[C@@H](O[C@H]3O[C@H](CO)[C@@H](O)[C@H](N)[C@H]3O)[C@H](N)C[C@@H]2N)[C@H](N)[C@@H](O)[C@@H]1O` it is -0.7%; for `CCCCc1nc(Cl)c(CO)n1Cc1ccc(-c2ccccc2-c2nn[nH]n2)cc1` it is 0.1%.
Regarding `CC(=O)Oc1cccc(O)c1`, the insulin secretion stimulation is 2.6%.
Still for that read-out and setting: the figure for `COc1ccc(C(=O)c2ccccc2)c(O)c1` is -2.9%.
As for `O=C(N[C@H](CO)[C@H](O)c1ccc([N+](=O)[O-])cc1)C(Cl)Cl`, the insulin secretion stimulation was 1.8%.
On the same count and under the same terms, for `CCN(CC)CCOC(=O)C(c1ccccc1)C1CCCCC1` (stereo unspecified) the value was 18.2%.
Still for that read-out and setting: the figure for `Nc1c2ccccc2nc2ccccc12` is 39.7% (active).
Still for that read-out and setting: the figure for `Oc1c(Br)cc(Br)c2cccnc12` is 2.4%; for `C[N+]12CCC(CC1)C(OC(=O)C(O)(c1ccccc1)c1ccccc1)C2` (stereo unspecified) it is -0.3%; for `CC(=O)Nc1c(I)cc(I)c(C(=O)O)c1I` it is 0.6%.
As to `Cc1c(NC(C)C)c(=O)n(-c2ccccc2)n1C`, the insulin secretion stimulation was 0.4%.
Same read-out and setting: for `COc1ccc2cc3[n+](cc2c1OC)CCc1cc2c(cc1-3)OCO2` the value was 1.05%; for `NC(N)=N/N=C/c1c(Cl)cccc1Cl`, -0.5%; for `CCN(CC)C(=O)c1cccc(C)c1`, 5%.
On the same count and under the same terms, for `CC(=O)OCC(COC(C)=O)OC(C)=O` the value was 0.7%; for `CC1(C)OC(=O)NC1=O`, 0.6%; for `COc1cnc(NS(=O)(=O)c2ccc(N)cc2)nc1`, 1.9%.
The same measure, in the same setting: the figure for `CCCCC(CC)CN1CN(CC(CC)CCCC)CC(C)(N)C1` (stereo unspecified) is 6.1%; for `Cc1[nH]c(C)c(Cl)c(=O)c1Cl` it is -1.1%; for `Cc1nnc(NS(=O)(=O)c2ccc(N)cc2)s1` it is -2.4%.
Consider `Nc1ccc(C(=O)O)cc1`, for which the insulin secretion stimulation is -1%.
Regarding `Nc1nccs1`, the insulin secretion stimulation is -0.1%.
Regarding `COc1ccc(-c2cc(C(F)F)nn2-c2ccc(S(N)(=O)=O)cc2)cc1F`, the insulin secretion stimulation was -0.6%.
On the same count and under the same terms, for `NC(=O)c1ccc([N+](=O)[O-])cc1Cl` the value was -2.1%; for `CCC(=O)O[C@H]1[C@H](O[C@@H]2[C@@H](C)[C@H](O[C@H]3C[C@@](C)(OC)[C@@H](O)[C@H](C)O3)[C@@H](C)C(=O)O[C@H](CC)[C@@](C)(O)[C@H](O)[C@@H](C)C(=O)[C@H](C)C[C@@]2(C)O)O[C@H](C)C[C@@H]1N(C)C`, -1.7%.

The next experiment can be described thus: growth inhibition of GSK3B-pretreated HCT116 cells – cell-based, CellTiter-Glo, 0.2 to 20 µM (AID 1117336). The conditions noted are these: HCT116 viability after GSK3B inhibitor, at 20 µM, active compounds read high. A general note: In ATP-based viability assays light output follows the ATP content of the culture.
Consider `C[C@H](N)[C@H](O)c1cccc(O)c1`, for which the viability decrease was -13.4%.
The same measure, in the same setting: the figure for `CN(Cc1cc(Br)cc(Br)c1N)C1CCCCC1` is 87.5% (active).
Consider `CC(=O)Nc1ccccc1`, for which the viability decrease is -5.1%.
On the same count and under the same terms, the figure for `CC(=O)Nc1ccc(S(=O)(=O)Nc2ccc([N+](=O)[O-])cc2)cc1` is 9.9%; for `CCCOc1ccc2nc(NC(=O)OC)[nH]c2c1` it is 27%.
Same read-out and setting: the figure for `CN(C)CCOC(=O)C(c1ccccc1)C1(O)CCCC1` (stereo unspecified) is -18%; for `Cc1cc(O)cc(C)c1Cl` it is -11%; for `CCCCCCc1ccc(O)cc1O` it is 65.4% (active).
Same read-out and setting: for `Nc1ncnc2nc[nH]c12` the value was -4.6%.
On to `CC(N)C(=O)OC(C)(C)Cc1ccc(Cl)cc1` (stereo unspecified), for which the viability decrease was 7.1%.
Same read-out and setting: the figure for `COc1c2occc2c(OC)c2c(=O)cc(C)oc12` is -6.4%.
In the case of `CC1=C(C(=O)O)N2C(=O)[C@@H](NC(=O)[C@H](N)c3ccc(O)cc3)[C@H]2SC1`, the viability decrease is -2.2%.
Still for that read-out and setting: for `COc1ccc(NS(=O)(=O)c2ccc(N)cc2)nn1` the value was -9.5%; for `NC[C@H]1O[C@H](O[C@H]2[C@H](O)[C@@H](O[C@H]3O[C@H](CO)[C@@H](O)[C@H](N)[C@H]3O)[C@H](N)C[C@@H]2N)[C@H](N)[C@@H](O)[C@@H]1O`, -7.8%.
For the compound `CCCCc1nc(Cl)c(CO)n1Cc1ccc(-c2ccccc2-c2nn[nH]n2)cc1`, the viability decrease was -41.3%.
For `CC(=O)Oc1cccc(O)c1`, the viability decrease was 0.4%.
Still for that read-out and setting: the figure for `COc1ccc(C(=O)c2ccccc2)c(O)c1` is -5.25%.
With `O=C(N[C@H](CO)[C@H](O)c1ccc([N+](=O)[O-])cc1)C(Cl)Cl`, the viability decrease was -11.1%.
On the same count and under the same terms, for `CCN(CC)CCOC(=O)C(c1ccccc1)C1CCCCC1` (stereo unspecified) the value was -99.4%; for `Nc1c2ccccc2nc2ccccc12`, 49.2% (active); for `Oc1c(Br)cc(Br)c2cccnc12`, 113% (active).
As to `C[N+]12CCC(CC1)C(OC(=O)C(O)(c1ccccc1)c1ccccc1)C2` (stereo unspecified), the viability decrease is -30.2%.
With `CC(=O)Nc1c(I)cc(I)c(C(=O)O)c1I`, the viability decrease was -43.4%.
Same read-out and setting: for `Cc1c(NC(C)C)c(=O)n(-c2ccccc2)n1C` the value was 3.8%; for `COc1ccc2cc3[n+](cc2c1OC)CCc1cc2c(cc1-3)OCO2`, 57.5% (active).
Still for that read-out and setting: for `NC(N)=N/N=C/c1c(Cl)cccc1Cl` the value was 60% (active); for `CCN(CC)C(=O)c1cccc(C)c1`, 3.4%.
On the same count and under the same terms, for `CC(=O)OCC(COC(C)=O)OC(C)=O` the value was -25.5%; for `CC1(C)OC(=O)NC1=O`, -28.6%; for `COc1cnc(NS(=O)(=O)c2ccc(N)cc2)nc1`, -21.6%.
Regarding `CCCCC(CC)CN1CN(CC(CC)CCCC)CC(C)(N)C1` (stereo unspecified), the viability decrease was 79.6% (active).
On the same count and under the same terms, the figure for `Cc1[nH]c(C)c(Cl)c(=O)c1Cl` is 10.2%; for `Cc1nnc(NS(=O)(=O)c2ccc(N)cc2)s1` it is 6.15%.
`Nc1ccc(C(=O)O)cc1`: the viability decrease was 2.35%.
Same read-out and setting: the figure for `Nc1nccs1` is 12.4%.
In the case of `COc1ccc(-c2cc(C(F)F)nn2-c2ccc(S(N)(=O)=O)cc2)cc1F`, the viability decrease was -65.6%.
`NC(=O)c1ccc([N+](=O)[O-])cc1Cl`: the viability decrease is -0.35%.
Same read-out and setting: for `CCC(=O)O[C@H]1[C@H](O[C@@H]2[C@@H](C)[C@H](O[C@H]3C[C@@](C)(OC)[C@@H](O)[C@H](C)O3)[C@@H](C)C(=O)O[C@H](CC)[C@@](C)(O)[C@H](O)[C@@H](C)C(=O)[C@H](C)C[C@@]2(C)O)O[C@H](C)C[C@@H]1N(C)C` the value was -28.1%.
